Assay outcomes deposited in PubChem BioAssay by National Center for Advancing Translational Sciences (NCATS).
HCV inh: qHTS Assay for Inhibitors of Hepatitis C Virus (HCV); Huh7.5.1 HCVcc-Cre infection, luciferase reporter, 44 h; Potency, µM (titrated, usually from 41.8 µM), for inactives: top-dose activity change, negative = inhibition, most hits filed as inhibitors; hit rate 3.4% among 340,000
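Seed cells (1,000/well) for 4 h; treat with compound and infect with HCVcc-Cre, moi about 0.5. Incubate 44 h, then detect luciferase activity.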
AmpC inh detg: qHTS Inhibitors of AmpC Beta-Lactamase (assay with detergent) | P00811 | AmpC hydrolysis of nitrocefin, absorbance 480 nm, 0.01% Triton | Potency, µM (top dose mostly 114 µM), for the others: at the highest dose activity change, negative = inhibition, usual class: inhibitors | hit rate 0.041% among 370,000 | AID 485294, 2010;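 note: 0% = no-compound wells and -100% = no-enzyme wells; nearly all actives have a fitted effect of over 25% in size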
Target sequence (P00811 whole entry, looked up): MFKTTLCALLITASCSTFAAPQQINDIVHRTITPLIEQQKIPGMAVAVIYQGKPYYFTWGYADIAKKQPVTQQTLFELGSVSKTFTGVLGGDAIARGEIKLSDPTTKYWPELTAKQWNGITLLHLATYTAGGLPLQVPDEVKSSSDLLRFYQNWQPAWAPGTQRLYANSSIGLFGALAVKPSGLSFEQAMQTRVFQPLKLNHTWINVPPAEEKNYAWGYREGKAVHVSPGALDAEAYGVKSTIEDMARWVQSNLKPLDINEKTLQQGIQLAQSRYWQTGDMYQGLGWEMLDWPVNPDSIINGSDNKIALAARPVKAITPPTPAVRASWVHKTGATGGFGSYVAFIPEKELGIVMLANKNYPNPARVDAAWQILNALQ
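AmpC (5.3 nM in the dispensed reagent) in 20 mM phosphate pH 7.0 with 0.01% (detergent screen) or 0.0001% Triton X-100 was preincubated with compounds for 15 min at room temperature. Nitrocefin was then added from an 800 uM solution, and hydrolysis was followed at 480 nm.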
Pf growth 96h: Primary qHTS for delayed death inhibitors of the malarial parasite plastid, 96 hour incubation; hit rate 6.9% among 320,000; P. falciparum luciferase reporter growth, 96 h; AID 504834, 2011; Potency, µM (top dose mostly 28.7 µM), for inactives: at the top dose activity change, negative = inhibition, most hits filed as inhibitors
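Plates of compound plus infected erythrocytes (2% hematocrit, 0.05% parasitemia final) incubate 96 hours, 37 C, 5% CO2. Detection reagent added; reduced luminescence from the parasites' luciferase reporter flags inhibition.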
AmpC inh no detg: qHTS Inhibitors of AmpC Beta-Lactamase (assay without detergent) | AID 485341, 2010 | Potency, µM (top dose mostly 57.1 µM), without a hit: at the top dose activity change, negative = inhibition, most hits filed as inhibitors | AmpC nitrocefin hydrolysis, absorbance 480 nm, 0.0001% Triton | hit rate 0.52% among 330,000;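 note: plate controls were no compound for no effect and no enzyme for full effect; nearly all actives have a fitted effect of over 20% in size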
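AmpC (5.3 nM in the dispensed reagent) in 20 mM phosphate pH 7.0 with 0.01% (detergent screen) or 0.0001% Triton X-100 was preincubated with compounds for 15 min at room temperature. Nitrocefin was then added from an 800 uM solution, and hydrolysis was followed at 480 nm.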
AMA1 RON2 block: qHTS for Inhibitors of AMA1-RON; Towards Development of Antimalarial Drug Lead: Primary Screen; Plasmodium falciparum AMA1 (3D7) - RON2 peptide interaction; hit rate 0.2% among 360,000; AlphaScreen AMA1-biotinylated RON2 peptide binding; Potency, µM (highest dose often 58.2 µM), for inactives: at the highest dose activity change, negative = inhibition, most hits filed as inhibitors;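 note: 0% = vehicle wells and -100% = peptide control; nearly all actives have a fitted effect of over 45% in size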
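AMA1 (3D7) with his tag at 25 nM final met compounds first, then biotinylated RON2 peptide at 25 nM; detection used donor plus acceptor beads, 10 µg/mL apiece, read by AlphaScreen after 30 min at room temperature.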
Pf growth 48h: Primary qHTS for delayed death inhibitors of the malarial parasite plastid, 48 hour incubation | P. falciparum luciferase growth in erythrocytes, 48 h | AID 504832, 2011 | Potency, µM (series often up to 28.7 µM), for the others: at the top dose activity change, negative = inhibition, actives largely listed as inhibitors | hit rate 5.9% among 310,000
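Parasite viability was followed by luminescence of a genomically integrated firefly luciferase. Cultures held 0.1% parasitemia at 2% hematocrit (final), incubated under 5% CO2 at 37 C.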
* hit, by the source's call; ? = inconclusive; . = no result given; [ ] = another dose, or the depositor's remark. Shown are actives, neighbours in structure and some others; about 11% of the full set was active somewhere. Calls come from the whole dose curve; as a rule, active = well fitted curve in the direction sought with a large enough effect; inconclusive = small, poorly fitted or top-dose-only effect, or another doubt; inactive = no such curve, though single readings can be large; an effect the other way counts as inactive or inconclusive. Unless noted, % is set by controls: 0 for no effect and ±100 for the full control effect; potency is the fitted concentration of half-maximal effect.

SMILES	HCV inh	AmpC inh detg	Pf growth 96h	AmpC inh no detg	AMA1 RON2 block	Pf growth 48h
COc1ccc(CNC(=O)CN2C(=O)CC(c3ccc(C)c(C)c3)=Nc3ccccc32)cc1	.	23%	.	.	.	.
CC1=C(/C=C/C(C)=N\NC(=O)c2ccncc2)C(C)(C)CCC1	-4%	4%	47%	-6%	121%	13µM*
COc1ccccc1C(=O)Nc1ccc(S(=O)(=O)N2CCCC2)cc1	-4%	-13%	82%	-2%	4%	-27%
COc1cc(CNC(=O)c2cccc(COc3ccc(Cl)cc3)c2)cc(OC)c1	7.9µM*	-7%	-24%	-35%	-9%	202%
COC(=O)c1ccc(Nc2nc(-c3ccccc3Cl)nc3ccccc23)cc1	.	-2%	.	.	.	.
COc1ccc(-c2cc(C)no2)cc1S(=O)(=O)NCC1CCN(Cc2cc(C)ccc2C)CC1	-21%	2%	?	102%	-4%	?
CCOC(=O)c1c(NC(=O)C(F)(OC)C(F)(F)F)sc(C(=O)N2CCCCC2)c1C (stereo not drawn)	?	-12%	44%	154%	-8%	12µM*
O=C(NCCc1ccc(Cl)cc1)c1ccc(CS(=O)Cc2cccc(Cl)c2)o1 (stereo not drawn)	.	-1%	.	.	.	.
CC(C)c1nn2c(=O)cc(COC(=O)C3CCCCC3)nc2s1	.	6%	.	.	.	.
Cc1cc2oc(C(=O)Nc3sc4c(c3C(=O)NCc3ccco3)CCC4)cc(=O)c2cc1C	.	0%	.	.	.	.
Cc1cnc(C(=O)OCC(=O)N2CCN(C(=O)c3ccco3)CC2)cn1	32%	-11%	5.2µM*	-12%	-2%	-1%
CCOCCN1CCN(C2c3ccccc3CSc3ccccc32)CC1 (stereo not drawn)	22µM*	.	.	.	-28%	.
COc1ccc(CCNc2ncnc3c2cnn3-c2cc(Cl)ccc2C)cc1	.	10%	.	.	.	.
CCn1c(SCC(=O)N2CCC(C)CC2)nc2c(c1=O)SC(C)C2 (stereo not drawn)	-5%	-6%	6.6µM*	23%	-11%	?
CCOc1ccc(S(=O)(=O)N2CCC(N3CCN(Cc4ccc(F)cc4)C(=O)C3=O)CC2)cc1	.	-2%	.	.	.	.
COc1ccc([C@]23Cc4cc(C#N)ccc4[C@H](O2)c2c(cc(C)n(Cc4ccccc4)c2=O)O3)cc1	.	-14%[22.9 µM]	-4%[5.75 µM]	-47%[11.4 µM]	.	1.9µM*
CC(=O)c1c(O)cc(O)cc1CC(=O)O	0.89µM*	7%	?	-7%	8%	42%
CCN(CC)S(=O)(=O)c1cccc(NC(=O)c2ccc(Br)cc2)c1	8.9µM*	-10%	-24%	-30%[11.4 µM]	-3%	?
CC(=O)N1CCCC1c1nc2ccccc2n1Cc1cccc(Cl)c1 (stereo not drawn)	.	-1%	.	.	.	.
Clc1ccc(OCCn2c(-c3ccco3)nc3ccccc32)cc1	-22%	-8%	12µM*	-13%	2%	.
CCOc1cc(S(=O)(=O)Nc2ccccc2CC)ccc1Cl	10µM*	-3%	.	-16%	7%	-9%
CCc1ccc(NC(=O)C(CC)Sc2nc3cc4c(cc3c(=O)n2Cc2ccco2)OCO4)cc1 (stereo not drawn)	?	-6%	2.6µM*	-6%	3%	.
